Screens deposited in PubChem BioAssay by National Center for Advancing Translational Sciences (NCATS).
Only some compounds are listed: those with a hit (about 8% of all), similar ones and a draw of the others.
HCV inh: blocks hepatitis C virus | Huh7.5.1 HCVcc-Cre infection, luciferase reporter, 44 h | Potency, µM (highest dose often 41.8 µM), inactives show top-dose activity change, negative = inhibition, usual class: inhibitors | 340,000 compounds, 3.4% hits; active = well fitted inhibition curve with a large enough effect; inconclusive = small, poorly fitted or top-dose-only effect, or another doubt; inactive = no such curve, though single readings can be large or run the other way; also: potency is read from the fitted curve at half-maximal effect; % is scaled to controls: 0 for no effect and ±100 for the full control effect
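Cells (1,000/well) were plated 4 h before compound, then infected with HCVcc-Cre virus (~0.5 moi). After 44 h further culture, infection was read as luciferase luminescence following a 15 min substrate incubation at room temperature.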
SARS PLpro yeast: inhibitors of SARS-CoV papain-like protease in yeast | S. cerevisiae expressing SARS-CoV PLpro, growth rescue | Potency, µM (doses to about 32.9 µM), for the others: at the top dose activity, positive = growth rescue, hits mostly activators | 330,000 compounds, 0.19% hits | AID 485353; calls by dose curve; also: potency is read from the fitted curve at half-maximal effect; 0% is about no effect; nearly all actives have a fitted effect of over 55% in size
MARV entry inh: Marburg virus entry inhibition. Marburg virus pseudotyped entry inhibition, cell reporter. Potency, µM (series often up to 37.8 µM), for the others: top-dose activity change, negative = inhibition, hits mostly inhibitors. 300,000 compounds, 1.8% hits. AID 540276; calls by dose curve; tested in HEK293 cells; also: potency is read from the fitted curve at half-maximal effect; % is scaled to controls: 0 for no effect and ±100 for the full control effect
FMDV antiviral: foot and mouth disease virus antiviral activity; FMDV antiviral cell-based qHTS; Potency, µM (titrated, usually from 57.9 µM), inactives show top-dose activity change, negative = inhibition, usual class: inhibitors; 410,000 compounds, 1.2% hits; AID 1159524; calls by dose curve; tested in HEK293T cells; also: read-out not given here; potency is read from the fitted curve at half-maximal effect; % is scaled to controls: 0 for no effect and ±100 for the full control effect; nearly all actives have a fitted effect of over 45% in size
HCMV inh: human cytomegalovirus inhibition; activity change, negative = inhibition, % at 57.5 µM; HFF cells, HCMV-luciferase reporter, 72 h; hits give low values; 410,000 compounds, 4.5% hits; in the data active = activity change below about -60%; inconclusive = no clear call, values can overlap the other calls; inactive = above about -39%; also: % is scaled to controls: 0 for no effect and ±100 for the full control effect
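Two compound doses tested in HFFs infected with HCMV-luciferase, MOI 1 PFU/cell, 72 h at 37C. Lysate luminescence read with OneGlo; data normalized against buffer-only and 10uM Salinomycin inhibitor controls.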
LASV entry inh: blocks Lassa virus binding to or entry into cells. Lassa virus pseudotype entry inhibition, cell reporter. Potency, µM (titrated, usually from 37.9 µM), for inactives: at the top dose activity change, negative = inhibition, hits mostly inhibitors. 300,000 compounds, 1.2% hits. AID 540256; calls by dose curve; tested in HEK293 cells; also: potency is read from the fitted curve at half-maximal effect; % is scaled to controls: 0 for no effect and ±100 for the full control effect; nearly all actives have a fitted effect of over 50% in size
Numbers without * were called inactive; ? = inconclusive; . = not tested or not shown; [ ] = dose if it differs, or a comment.

SMILES	HCV inh	SARS PLpro yeast	MARV entry inh	FMDV antiviral	HCMV inh	LASV entry inh
COc1cc2[nH]c(=O)n(CCC(=O)N3CCN(c4ccc(Cl)cc4)CC3)c(=O)c2cc1OC	.	.	-2.6%[46.1 µM]	-22.7%	-10.6	5.7%[46.1 µM]
CN(C)c1ccc(C=Nc2ccc(N(C)C)cc2)cc1	-4.2%	-26.9%	?	26.6%	-72.1*	?
O=C(c1ccc2c(c1)N(Cc1ccc(Cl)cc1)C(=O)c1ccccc1S2=O)N1CCOCC1 (stereo not drawn)	.	.	17.7%[46.1 µM]	-12.3%	2.9	-9.3%[46.1 µM]
Cc1ccc(-c2c3c(=O)n(C)c(=O)n(C)c3c3cnc4ccccc4n23)cc1	.	.	-12.3%[46.1 µM]	-15.9%	49.1	-18.9%[46.1 µM]
Cc1cc(N/N=C/c2ccc(O)cc2O)c2ccccc2n1	?	-4.4%	.	-4.7%	-20.9	.
O=C1NC(=S)N/C1=C/c1cc2c(cc1[N+](=O)[O-])OCO2	-3.6%	1.0%	.	-20.5%	-80.0*	.
O=C(COc1ccc(Br)cc1CNCCCN1CCOCC1)Nc1ccccc1	?	-2.3%	?	-8.8%	-9.9	?
O=C(CNC(=O)c1cccc(F)c1)N/N=C/c1cccs1	9.5%	-1.5%	.	5.7%	-62.2*	.
CCOc1ccccc1NC(=O)c1ccc(C(=O)Nc2ccccc2OCC)nc1	-3.7%	-4.9%	.	3.0%	-63.8*	.
CN(Cc1ccccc1)C(=O)c1ccc(CSc2nc3cccnc3n2Cc2ccccc2F)cc1	.	.	.	?	-30.8	-18.4%[46.1 µM]
COc1cccc([C@@H]2[C@@H](C)CC[C@@H]3C(=O)NC[C@H](O)CN32)c1	.	.	-11.0%[14.2 µM]	.	.	.
CC(=O)N1CCCc2cc(S(=O)(=O)NCc3ccc(OC(C)C)cc3)ccc21	.	.	.	?	-22.8	?
O=C(N/N=C/c1cn(-c2ccccc2)nc1-c1cc2ccccc2o1)c1c[nH]c2ccccc12	11.2µM*	-0.9%	?	9.0%	64.0	?
COc1ccc(/C=C(\C#N)c2nc3ccccc3[nH]2)cc1O	?	0.9%	?	7.5%	46.7	-3.7%[46.1 µM]
COc1ccc(NC(=O)c2oc3c(c2C)-c2nn(Cc4ccccc4Cl)cc2CC3)cc1OC	.	.	.	-28.4%	-63.7*	13.5%[46.1 µM]
COc1ccc2[nH]c3c(c2c1)CCN1C(=O)C(CC(=O)NCc2ccc(OC)c(OC)c2)C[C@H](C(=O)N2CCCCC2)[C@@]31CCc1ccccc1 (stereo partly drawn)	10µM*	3.1%	.	-27.4%	?	.
COC(=O)c1c(NC(=O)CSc2nnc(-c3ccco3)n2Cc2ccccc2)sc(C)c1C	?	13.9%	?	?	20.4	-28.1%
O=C(Nc1ccc(Br)cc1)C1CCN(S(=O)(=O)c2cccc3nsnc23)CC1	.	.	8.3%[46.1 µM]	-6.4%	-0.1	?
CC(=O)Nc1ccc(Oc2ccc([N+](=O)[O-])cc2Cl)cc1	-3.1%	-1.2%	?	?	-16.1	-5.2%
C/C(=N\Nc1cc(C(F)(F)F)ccc1Cl)c1ccncc1	12.6µM*	-4.7%	-1.5%[46.1 µM]	-22.1%	-15.7	.
COc1cccc(C(C(=O)NC(C)(C)C)N(Cc2ccc(C)cc2)C(=O)CCC(=O)Nc2cc(C)on2)c1OC (stereo not drawn)	11.2µM*	-1.8%	?	?	-16.0	?
COc1ccc(OC)c2sc(N(CCCN(C)C)C(=O)c3ccc(S(=O)(=O)N4CCc5ccccc5C4)cc3)nc12	3.98µM*	2.3%	.	.	.	.
COc1ccc2c3c(n(C)c2c1)[C@H](CO)N(Cc1nccs1)CC31CCN(C(=O)CN(C)C)CC1	.	.	.	.	13.2	.
CCn1nc(C)cc1C(=O)NC1CCCc2c1cnn2-c1ccc(C)c(C)c1 (stereo not drawn)	?	-8.8%	?	10µM*	-85.9*	?
CCCCOC(=O)c1ccc(NC(=O)Cc2coc3c(C)c(C)ccc23)cc1	.	.	-28.2%[46.1 µM]	-24.1%	-22.0	-9.0%[46.1 µM]
CCCOc1ccc(/C=C2\SC(N)=NC2=O)cc1OC	-7.8%	-0.8%	.	20.8%	184.6	.
Cc1cc(=O)[nH]c(NN=Cc2c(Cl)cccc2Cl)n1	13.7%	.	21.2%	-23.1%	?	17.2%
C=C1C(=O)[C@]23C[C@H]1CCC2[C@@]1(C)C(C[C@@H]3O)[C@](C)(C(=O)OC)CC[C@@H]1O (stereo partly drawn)	.	.	.	20µM*	-101.9*	.
